# High-throughput results: PubChem, National Center for Advancing Translational Sciences (NCATS)
# Shown are actives, neighbours in structure and some others; about 11% of the full set was active somewhere.
# Sm TGR inh: inhibitors of Schistosoma mansoni thioredoxin glutathione reductase | Q962Y6 | purified TGR, DTNB reduction, TNB absorbance 405 nm | Potency, µM (highest dose often 114 µM), for the others: at the highest dose activity change, negative = inhibition, actives largely listed as inhibitors | 360,000 tested, 3% active; note: % is set by controls: 0 for no effect and ±100 for the full control effect; nearly all actives have a fitted effect of over 60% in size
#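 TGR 20 nM + NADPH 100 uM (dispensed conc.), cpd preinc 15 min RT; start with NADPH (500 uM addition) then DTNB (15 mM addition). Kinetic TNB absorbance, 405 nm filter. Four-parameter Hill fit across titration.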
# AMA1-RON2 inh: AMA1-RON2 (P. falciparum) interaction inhibition; AlphaScreen AMA1-biotinylated RON2 peptide binding; AID 720542; 360,000 tested, 0.2% active; Potency, µM (top dose mostly 58.2 µM), inactives show at the highest dose activity change, negative = inhibition, usual class: inhibitors;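 note: 0% = vehicle wells and -100% = peptide control; nearly all actives have a fitted effect of over 45% in size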
#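 AMA1 (3D7) with his tag at 25 nM final met compounds first, then biotinylated RON2 peptide at 25 nM; detection used donor plus acceptor beads, 10 µg/mL apiece, read by AlphaScreen after 30 min at room temperature.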
# NS1 function inh: influenza NS1 inhibition | Potency, µM (titrated, usually from 46.1 µM), for the others: at the top dose activity, positive = more growth | 270,000 tested, 0.4% active; calls by dose curve; note: actives are rising curves; nearly all actives have a fitted effect of over 50% in size
#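 Compounds were scored for reversing the slow growth caused by influenza A NS1 in S. cerevisiae, measured by optical density at 600 nm. Assay medium contained 2% galactose at pH 6.0; NS1-free yeast of the same strain were the positive control.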
# Pf growth 96h: P. falciparum growth inhibition at 96 hour, primary screen for plastid delayed-death inhibitors; P. falciparum luciferase reporter growth, 96 h; Potency, µM (series often up to 28.7 µM), for the others: top-dose activity change, negative = inhibition, most hits filed as inhibitors; 320,000 tested, 6.9% active; AID 504834; note: % is set by controls: 0 for no effect and ±100 for the full control effect
#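 Parasite growth measured via integrated firefly luciferase reporter in P. falciparum. Infected erythrocytes at 2% hematocrit, 0.05% parasitemia final were treated 96 hours at 37 C under 5% CO2, and luminescence was read.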
# Pf growth 48h: inhibits P. falciparum growth in the first generation, 48 h; P. falciparum luciferase growth in erythrocytes, 48 h; Potency, µM (highest dose often 28.7 µM), without a hit: at the top dose activity change, negative = inhibition, usual class: inhibitors; 310,000 tested, 5.9% active; AID 504832; note: % is set by controls: 0 for no effect and ±100 for the full control effect
#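 A one-generation exposure of luciferase-tagged malaria parasites in RPMI 1640/Albumax erythrocyte culture, 37 C and 5% CO2. Inhibition is inferred from decreased luminescence after adding detection reagent.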
# The depositor's hits bear a star; ? = inconclusive; . = not tested or not shown. Unless noted, calls come from the whole dose curve; as a rule, active = well fitted curve in the direction sought with a large enough effect; inconclusive = small, poorly fitted or top-dose-only effect, or another doubt; inactive = no such curve, though single readings can be large; an effect the other way counts as inactive or inconclusive. Potency is the fitted concentration of half-maximal effect.
SMILES,Sm TGR inh,AMA1-RON2 inh,NS1 function inh,Pf growth 96h,Pf growth 48h
CCCCCCc1cc2cc(C(=O)OCC)c(=O)oc2cc1O,3.4%,20.5%,-4.0%,1.47µM*,1.65µM*
Cc1cc2cc(CN(CC3CCCO3)C(=S)NCc3ccco3)c(=O)[nH]c2cc1C (centres undefined),2.2%,-9.7%,7.4%,-74.5%,-23.8%
COc1ccc(C(C(=O)NCC2CCCO2)N(C(=O)c2snc(C(N)=O)c2N)c2ccccc2)cc1OC (centres undefined),-9.6%,-6.4%,-14.1%,?,?
O=C(NC(=S)Nc1ccc(S(=O)(=O)N2CCCC2)cc1)c1cccs1,17.8µM*,34.8%,10.7%,?,-17.4%
CC1(C)CC(=O)C=C(c2ccc(Oc3ccccc3)cc2)C1,1.4%,0.2%,.,?,16.7%
Cc1ccc(S(=O)(=O)C(CNC(=O)c2ccc(F)c(F)c2)c2ccco2)cc1 (centres undefined),-24.9%,.,.,.,.
O=C(CSc1nc(O)cc(=O)n1-c1ccccc1)NC1CCCCC1,-17.6%,8.0%,?,.,2.62µM*
CC(C)(C)OC(=O)NCc1ccc(CNC(=O)c2nc[nH]c2C(=O)N2CCN(c3ccccc3)CC2)cc1,-2.5%,91.2%,.,-27.0%,13.1µM*
Cc1cc2oc(=O)cc(CN3CCCCC3)c2cc1C,-9.5%,0.3%,5.8%,3.8%,17.3%
CC(C)c1ccc(NC(=O)c2cc(S(=O)(=O)N(C)C3CCCCC3)ccc2F)cc1,9.7%,.,.,.,.
COc1ccc(SC[C@H](Cc2ccccc2)N2CC[C@@H](O)CCC2=O)cc1,-0.7%,-0.8%,.,-6.5%,0.5%
COc1cc(NCCCn2cnc3c(OC)ncnc32)cc(OC)c1OC,.,-3.9%,.,.,.
COc1ccc2c(Cl)cc(NC(=O)Nc3c(C)cccc3C)nc2c1,.,5.7%,.,.,.
Cc1ccc(S(=O)(=O)Cc2ccc(C(=O)NC3CCCCCC3)o2)cc1,-8.3%,2.1%,-16.1%,?,7.8%
CCOc1ccccc1NC(=O)CSc1ccc(-c2sc(C)nc2C)nn1,-2.1%,-7.6%,-27.7%,10.4µM*,?
O=C(CCCCn1c(=O)c2ccccc2n(Cc2ccc(Cl)cc2)c1=O)NCc1ccco1,2.4%,-3.3%,-13.7%,24.6%,11.7µM*
CC1OC23CCCCC2C(C#N)(C(=N)O3)C1(C#N)C#N (centres undefined),?,-4.4%,-0.1%,-10.9%,-1.4%
CCOc1cc(/C=C2\CN(CC)C/C(=C\c3ccc(O)c(OCC)c3)C2=O)ccc1O,39.8µM*,?,-1.1%,2.08µM*,2.08µM*
COc1ccc(N2CCN(C(c3cc4cc(C)ccc4[nH]c3=O)c3nnnn3Cc3ccccc3)CC2)cc1 (centres undefined),?,-14.1%,8.2%,3.7µM*,.
NC1=NC[C@@H](Cc2ccc(O)cc2)N1CCc1cc(C(F)(F)F)cc(C(F)(F)F)c1,11.6%,13.9%,2.9%,3.29µM*,5.86µM*
COc1ccc(NC(=O)/C=C\C(=O)N(c2ccc(C(C)C)cc2)C(C(=O)NCc2ccco2)c2ccc(F)cc2)cc1 (centres undefined),-26.4%,.,.,.,.
CC1=CC(C)C(CN(CCC[N+](C)(C)C)C(=O)Nc2ccccc2)C(C)C1 (centres undefined),2.9%,-9.9%,-5.1%,11.7µM*,?
COc1ccc(C(=O)CSc2nnc(-c3ccco3)n2C)cc1,?,5.3%,-8.3%,.,-18.4%
CCc1cccc(C)c1NC(=O)C1CCCN1C(=O)NCc1ccccc1 (centres undefined),-1.4%,-9.2%,9.9%,1.5%,-14.7%
CSc1ccccc1Nc1ncnc(N)n1,14.6%,17.3%,-3.7%,-1.2%,76.3%
SMILES,Sm TGR inh,AMA1-RON2 inh,NS1 function inh,Pf growth 96h,Pf growth 48h
C[C@@H]1C[C@H]2[C@@H]3CCC4=CC(=O)C=C[C@]4(C)[C@@]3(F)[C@@H](O)C[C@]2(C)[C@H]1C(=O)CO,-21.4%,-2.3%,9.2%,9.28µM*,?
CS(=O)(=O)c1cc([N+](=O)[O-])c(Sc2nc3ccccc3[nH]2)c([N+](=O)[O-])c1,1.41µM*,-5.0%,4.1%,.,-0.4%
CC1CN(c2cc(-c3ccccc3)c3ccccc3n2)CC(C)O1 (centres undefined),6.6%,45.9%,-22.4%,2.62µM*,.
CCOC(=O)c1c(NC(=O)c2nn(CC)cc2Br)c(C#N)cn1-c1ccccc1,-3.5%,4.3%,7.5%,24.0%,9.28µM*
CCOC(=O)C(C)/C(C)=N/NC(N)=S (centres undefined),-9.0%,97.1%,-0.9%,4.65µM*,1.31µM*
O=C(c1cnn2c(C(F)F)cc(-c3ccccc3)nc12)N1CCN(Cc2ccc3c(c2)OCO3)CC1,-28.0%,-24.8%,-4.4%,?,4.65µM*
C/C(=N\NC(=S)NCC(C)(C)C)c1cc(F)cc(F)c1O,6.3%,18.3%,1.2%,?,0.294µM*
